# Rce1 inhib: blocks yeast Ras-converting enzyme; Q03530; yeast membranes, quenched prenylated peptide cleavage fluorescence; calls only; 0.27% of 290,000 active; AID 2563;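 active = fall in fluorescence gain of 50% or more versus controls, with final raw signal at or below 3038400; inconclusive = same 50% fall but final raw signal above 3038400; inactive = fall in fluorescence gain under 50%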;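 also: plate controls were neutral control wells for no effect and wells lacking membranes for full effect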
# M18AAP inhibitor: blocks P. falciparum M18 aspartyl aminopeptidase. recombinant PfM18AAP, H-Glu-NHMec fluorogenic cleavage. inhibition, % at 7.35 µM. 1.2% of 290,000 active. AID 1822;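 active = inhibition above the campaign mean inhibition over all tested compounds plus 3 SD, cut at about 28% in these data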;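 also: 0% = plate median of test compound wells and 100% = 2 mM ZnCl2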
# Platelet DG rel: modulates dense granule release in human platelets. human platelet-rich plasma, SFLLRN dense granule ATP release, luminescence. inhibition, %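 (compounds screened at 7.5 µM in platelet-rich plasma)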. 0.22% of 300,000 active. AID 1663;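 active = mean replicate score, as percent of positive control, at or above 50; inconclusive = mean below 50 but at least one replicate at or above 50; inactive = mean and every replicate below 50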
# ABHD5 PLIN5 PPI: blocks binding of human ABHD5 to perilipin-5 | Q00G26+Q8WTS1 | Split G. princeps luciferase complementation, luminescence, 4 h | inhibition, % at 4 µM | 0.78% of 360,000 active | AID 602281;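 active = inhibition above the mean inhibition across every tested compound plus 3 SD, cut at about 22% in these data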;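 also: 0% = DMSO only wells and the 100% control is not disclosed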
# Granule exo inh: blocks lytic granule exocytosis; inhibition, % at 10 µM; 0.66% of 360,000 active; TALL-104 LAMP-1 surface exposure, flow cytometry; cells stimulated with thapsigargin and PMA;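 active = inhibition above about 55%, limit read from the data; inconclusive = no clear call, values can overlap the other calls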
# ABHD5 PLIN5 conf: ABHD5-PLIN5 interaction inhibition, confirmed. 67% of 2,200 active. biochemical ABHD5-PLIN5 interaction, luminescence. shares compounds with ABHD5 PLIN5 PPI. inhibition, % at 4 µM; in the data active = inhibition above about 23%;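 also: 0% = DMSO vehicle wells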
# HNF4 counter: counter-screen for ABHD5-PLIN5 inhibitors: HNF4 split-luciferase; HNF4 dimerization, luminescence, biochemical; shares compounds with ABHD5 PLIN5 PPI; 77% of 2,200 active; inhibition, % at 4 µM; AID 651674;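 active = mean inhibition across replicate wells exceeding the computed hit threshold, cut at about 13% in these data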;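 also: light from luciferase halves that rejoin when HNF4 fusion proteins dimerize; 0% = DMSO only wells and the 100% control is not given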
# Target sequence (P41235 whole entry, looked up, the tested form may be a part): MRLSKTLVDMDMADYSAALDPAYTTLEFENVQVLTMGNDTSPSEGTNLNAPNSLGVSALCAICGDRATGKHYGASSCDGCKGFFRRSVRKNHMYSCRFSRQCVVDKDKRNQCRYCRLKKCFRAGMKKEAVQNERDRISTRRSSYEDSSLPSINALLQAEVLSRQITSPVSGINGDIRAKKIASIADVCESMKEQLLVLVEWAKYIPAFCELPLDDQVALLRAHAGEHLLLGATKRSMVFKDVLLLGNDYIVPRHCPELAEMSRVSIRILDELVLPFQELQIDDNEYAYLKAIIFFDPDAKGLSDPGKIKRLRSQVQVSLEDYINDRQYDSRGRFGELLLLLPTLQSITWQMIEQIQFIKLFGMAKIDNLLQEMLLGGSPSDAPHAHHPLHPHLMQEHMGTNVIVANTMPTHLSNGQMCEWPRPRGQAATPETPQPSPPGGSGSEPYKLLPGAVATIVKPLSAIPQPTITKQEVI
# Granule exo CP1: lytic granule exocytosis inhibition; inhibition, % at 10 µM; TALL-104 cells, LAMP-1 externalization, flow cytometry; stimulated with PMA plus thapsigargin; AID 651954; shares compounds with Granule exo inh; 11% of 1,500 active; in the data active = inhibition above about 60%;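 also: 0% = stimulated vehicle wells and 100% = unstimulated wells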
# * = called active by the depositor; i = inactive; u = inconclusive; x = no result shown; + = active, no number. The list is not random: actives were taken first. Their share in the collection is about 2.6%.
SMILES,Rce1 inhib,M18AAP inhibitor,Platelet DG rel,ABHD5 PLIN5 PPI,Granule exo inh,ABHD5 PLIN5 conf,HNF4 counter,Granule exo CP1
Cc1cc(C(=O)OCC(=O)NC(=O)c2cccn2C)c2ccccc2n1,x,7,-15,4,-6,x,x,x
Cc1oc(=O)c(NC(=O)c2cccc(Cl)c2)cc1C(=O)c1ccccc1,i,-5,-3,34*,97*,18,100*,-3
CC(C)c1nc2cc(C(=O)N3CCNC(=O)C3c3cccc(F)c3)ccc2o1 (stereo not given),i,-11,5,0,13,x,x,x
COc1ccc(-c2cn[nH]c2-c2ccc(OCc3ccccc3)cc2O)cc1OC,i,-7,4,3,64*,x,x,-4
CC(NC(=O)CCC(=O)c1ccc(F)cc1)C1CC2CCC1C2 (stereo not given),i,-6,-22,0,104*,x,x,-3
COC(=O)c1ccc(O)cc1,i,3,-6,2,6,x,x,x
OCC1(CCc2ccccc2)CCN(C/C=C/c2ccccc2)CC1,i,-5,1,0,57*,x,x,-12
CCCSc1nsc(NC(=O)C(c2ccccc2)c2ccccc2)n1,i,3,0,-22,5,x,x,x
O=c1[nH]n2c(=O)c3c([nH]c2c1N=Nc1cccc(Cl)c1)CCC3,i,11,-11,4,-5,x,x,x
COc1ccc(-c2nc(CN3CCN(c4cc(C)nc(C)c4)CC3)c(C)o2)c2ccccc12,u,2,1,25*,58*,12,1,36
CN(C)CCC(=O)C(Cc1ccccc1)c1ccccc1 (stereo not given),i,x,-6,29*,97*,60*,93*,18
O=C(Oc1ccccc1)c1ccc(COC(=O)c2cnccn2)cc1,i,-3,41,-2,-2,x,x,x
O=C1c2cccc3cccc(c23)C(=O)N1CC1CCN(CC(O)COc2ccc3ccccc3c2)CC1 (stereo not given),i,x,-1,26*,58*,10,1,40
Oc1cc(OCc2ccccc2)ccc1-c1[nH]ncc1-c1ccccc1,i,-13,1,-18,100*,x,x,16
O=c1nc(Nc2ccccc2)oc2ccccc12,i,-3,-19,-3,-5,x,x,x
C=C(C)COc1ccc(-c2[nH]ncc2-c2ccccc2)c(O)c1,i,-2,-16,-23,85*,x,x,4
O=c1c(-c2ccco2)nc2ccccc2n1C(c1ccccc1)c1nc2ccccc2[nH]1 (stereo not given),x,x,x,36*,-1,28*,16*,x
OCCN1CCN(CCCN2c3ccccc3Sc3ccc(Cl)cc32)CC1,i,18,-2,17,19,x,x,x
O=C(/C=C/c1cn(-c2ccccc2)nc1-c1cccs1)NCCN1CCOCC1,+,4,7,32*,6,11,6,x
CCS(=O)(=O)c1ncc(Cl)c(C(=O)Nc2ccc(S(=O)(=O)N(C)c3ccccc3)cc2)n1,i,-47,7,78*,56*,92*,99*,58
Cc1ccc(S(=O)(=O)N(C)CC(=O)N2CCN(C(=O)c3ccco3)CC2)cc1,i,-2,0,-3,-5,x,x,x
COc1cc(CN2CCCC(C(=O)c3ccc4c5c(cccc35)CC4)C2)cc(OC)c1O (stereo not given),i,13,15,29*,73*,15,40*,2
CC(=NNC(N)=O)C1=C(O)C(C(C)C)NC1=O (stereo not given),x,x,x,4,8,x,x,x
O=c1/c(=C\c2cccnc2)sc2nc3ccccc3n12,i,16,2,6,2,x,x,x
O=C(Cn1nc(CNc2ccc(Cl)cc2)[n+]2c1CCCCC2)c1ccc(Br)cc1,i,-13,-2,30*,6,18,-2,x
SMILES,Rce1 inhib,M18AAP inhibitor,Platelet DG rel,ABHD5 PLIN5 PPI,Granule exo inh,ABHD5 PLIN5 conf,HNF4 counter,Granule exo CP1
O=C1C(Sc2ccccc2)=C[C@@]2(O)CC[C@@H](O)[C@]1(Sc1ccccc1)[C@H]2O,x,x,x,26*,32,33*,43*,x
COCCCN(CCNC(=O)c1ccc(NC2=NC3CS(=O)(=O)CC3S2)cc1)Cc1ccco1 (stereo not given),i,-9,3,10,-1,x,x,x
NS(=O)(=O)c1ccc(NC(=O)c2ccc(CSc3ccccc3)o2)cc1,i,-6,-9,-6,2,x,x,x
CCOC(=O)C1CCCN(C(=O)c2ccc3c(=O)n(CCOC)c(=S)[nH]c3c2)C1 (stereo not given),i,1,6,0,-2,x,x,x
CC(C)CCn1cnc2c([nH]c3cccc(Cl)c32)c1=O,x,8,-22,8,u,x,x,x
COC(=O)c1cn(C(=O)c2cc(OC)cc(OC)c2)c2ccccc12,i,-1,7,1,3,x,x,x
Cc1noc(/C=C/c2cccnc2)c1[N+](=O)[O-],i,18,-10,37*,-11,48*,33*,x
CC1(C)CC2CC(C)(CN2C(=O)NC(=O)c2ccccc2)C1 (stereo not given),i,-9,-13,-1,66*,x,x,-5
O=C(COC(=O)CCC(=O)c1ccc(F)cc1)Nc1nnc(-c2ccccc2)o1,i,x,4,-6,3,x,x,x
CN(C)CCCN(C(=O)CCSc1ccccc1)c1nc2cc3c(cc2s1)OCO3,i,6,-5,27*,60*,15,19*,70*
O=C(Nc1ccc(F)cc1)c1nc(S(=O)(=O)Cc2ccccc2)ncc1Cl,i,-90,32,60*,78*,90*,97*,65*
CCCCn1c(=N)n(CC(=O)c2ccc(Br)s2)c2ccccc21,i,11,0,13,82*,x,x,96*
O=C(CSc1ncn[nH]1)c1ccco1,i,23,4,-4,1,x,x,x
Clc1ccc(-c2cnc(Oc3ccccc3)nc2)cc1,i,4,4,-10,-1,x,x,x
Cc1ccc2sc(N(CCCN(C)C)C(=O)CCS(=O)(=O)c3ccccc3)nc2c1C,i,-10,6,17,84*,x,x,54
Cc1ccc(S(=O)(=O)NCCC(=O)NNC(=O)COc2ccc(Br)cc2)cc1C,x,x,x,-6,-5,x,x,x
Cc1cc2cc(CN(Cc3ccc4c(c3)OCO4)Cc3nnnn3C3CCCC3)c(=O)[nH]c2cc1C,i,1,7,-2,-8,x,x,x
Cc1cc(C)n2nc(SCC(=O)Nc3ccccc3)nc2n1,i,-16,-1,1,-2,x,x,x
Oc1ccccc1C1CC(c2cccs2)=NC(c2cccc(Br)c2)N1 (stereo not given),i,19,1,45*,69*,23*,49*,-15

# Screens from PubChem.
